In PubChem BioAssay (EPA / NIEHS):
Several values for one entry are separate records, joined by “and”; a condition that tells them apart may be missing. Equal values may be shown once. Results filed as inconclusive are left out. The source holds several records for some structures; these can differ, active in one and inactive in another. Activity calls are given as the source filed them. The calls were made as follows: active = hit-call score of the fitted dose curve at least 0.9, where 1 is the maximum; inconclusive = response in the unintended direction; inactive = score below 0.9.

Columns and labels:
[1] = target: Cellular tumor antigen p53 (Homo sapiens) (UniProt P04637); assay: TOX21_p53_BLA_p2_ratio: Tox21 HCT-116 p53 Agonism Beta-lactamase Assay, Ratio, Phase 2 (AID 2283592)
Outline: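 HCT-116 cells with p53-responsive beta-lactamase reporter, 4000 cells/well, preincubated 5 h, then compound in DMSO (217-fold dilution) for 16 h at 37C. CCF4-AM substrate 2 h at room temperature; 460/530 nm emission ratio fitted upward versus DMSO.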

[2] = target: Cellular tumor antigen p53 (Homo sapiens) (UniProt P04637); assay: TOX21_p53_BLA_p3_ratio: Tox21 HCT-116 p53 Agonism Beta-lactamase Assay, Ratio, Phase 3 (AID 2283596)
Outline: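 HCT116 p53-bla cells (4000/well) given compound in DMSO (217-fold dilution) after 5 h, incubated 16 h at 37C. CCF4-AM substrate 2 h at room temperature; 460/530 nm emission ratio, gain fitted against DMSO.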

[3] = TOX21_p53_BLA_p4_viability: Viability Assessment in the Tox21 HCT-116 p53 Agonism Beta-lactamase Assay, Phase 4 (AID 2283597);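 also: hits lower the luminescence signal meaning cytotoxicity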
Outline: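 HCT-116 p53-bla cells, 4000/well, dosed after 5 h attachment and incubated 16 h at 37 °C, 5% CO2. Viability from CellTiter-Glo ATP luminescence after 30 min at room temperature, taken after the beta-lactamase read; loss of signal indicates cytotoxicity.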

[4] = target: Cellular tumor antigen p53 (Homo sapiens) (UniProt P04637); assay: TOX21_p53_BLA_p5_ratio: Tox21 HCT-116 p53 Agonism Beta-lactamase Assay, Ratio, Phase 5 (AID 2283599)
Outline: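 HCT-116 p53-bla cells (4000/well) plated 5 h, dosed with compound (217-fold DMSO dilution) for 16 h at 37 C; CCF4-AM substrate 2 h at room temperature. Activity is the 460/530 nm emission ratio (405 nm excitation), fitted in gain-of-signal direction versus DMSO.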

[5] = TOX21_p53_BLA_p5_viability: Viability Assessment in the Tox21 HCT-116 p53 Agonism Beta-lactamase Assay, Phase 5 (AID 2283600)
Outline: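 HCT-116 p53 beta-lactamase reporter cells, 4000/well, were exposed to compound (pin transfer, 217-fold dilution) for 16 hours at 37C. Cellular ATP was read by CellTiter-Glo luminescence after 30 min at room temperature.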

[6] = target: Cellular tumor antigen p53 (Homo sapiens) (UniProt P04637); assay: TOX21_p53_BLA_p4_ratio: Tox21 HCT-116 p53 Agonism Beta-lactamase Assay, Ratio, Phase 4 (AID 2283601)
Outline: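 HCT-116 p53 beta-lactamase reporter cells (4000/well) preincubated 5 h, then compound (217-fold dilution of DMSO stock) for 16 h at 37C. CCF4-AM substrate added 2 h at room temperature; 460/530 nm emission ratio fitted upward versus DMSO.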

[7] = Tanguay_ZF_120hpf_MORT_legacy: (Legacy) Oregon State University Tanguay Lab 120 Hour Post-fertilization zebrafish Assay for Mortality (AID 2283633);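 as to AC50: fitted as increase in binary mortality versus DMSO negative control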
Outline: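 Dechorionated Tropical 5D wild-type zebrafish embryos, one per well from 6 hpf, static exposure in 0.64% DMSO at 28C until 120 hpf. Mortality scored as binary by brightfield microscopy at 24 and 120 hpf.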

[8] = Tanguay_ZF_120hpf_YSE_legacy: (Legacy) Oregon State University Tanguay Lab 120 Hour Post-fertilization zebrafish Assay for Yolk Sac Edema (AID 2283634);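 as to AC50: actives raise the incidence of yolk sac edema above the DMSO baseline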
Outline: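 Dechorionated Tropical 5D wild-type zebrafish embryos were exposed statically, one per well, from 6 to 120 hpf at 28C in 0.64% DMSO. Yolk sac edema was scored present/absent by brightfield at 120 hpf, and dead embryos were excluded.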

[9] = Tanguay_ZF_120hpf_AXIS_legacy: (Legacy) Oregon State University Tanguay Lab 120 Hour Post-fertilization zebrafish Assay for Body Axis Malformation (AID 2283635)
Outline: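 Dechorionated wild-type Tropical 5D zebrafish embryos, one per well, statically exposed from 6 hpf to 120 hpf at 28C in 0.64% DMSO final. Body axis malformation scored present/absent by brightfield microscopy at 120 hpf; dead embryos excluded.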

[10] = Tanguay_ZF_120hpf_EYE_legacy: (Legacy) Oregon State University Tanguay Lab 120 Hour Post-fertilization zebrafish Assay for Eye Malformation (AID 2283636);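 also: binary presence or absence of eye malformation scored by brightfield in 120 hpf larvae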
Outline: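 Dechorionated Tropical 5D zebrafish embryos, one per well from 6 hpf, static exposure to 120 hpf at 28C, 0.64% DMSO. Eye malformation scored present/absent by brightfield; dead embryos not scored.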

[11] = Tanguay_ZF_120hpf_SNOU_legacy: (Legacy) Oregon State University Tanguay Lab 120 Hour Post-fertilization zebrafish Assay for Snout Malformation (AID 2283637)
Outline: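 Dechorionated tropical 5D wild-type zebrafish embryos exposed statically from 6 to 120 hpf at 28C, one per well, in 0.64% DMSO. Snout malformation scored as present/absent by brightfield at 120 hpf; dead embryos not scored.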

[12] = Tanguay_ZF_120hpf_JAW_legacy: (Legacy) Oregon State University Tanguay Lab 120 Hour Post-fertilization zebrafish Assay for Jaw Malformation (AID 2283638);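 as to AC50: active means more embryos with jaw malformation than DMSO controls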
Outline: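 Dechorionated Tropical 5D wild-type zebrafish embryos, one per well, exposed statically from 6 hpf to 120 hpf at 28C in 0.64% DMSO. Jaw malformation was scored by brightfield microscopy as present or absent. It was not scored in dead embryos.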

[13] = Tanguay_ZF_120hpf_OTIC_legacy: (Legacy) Oregon State University Tanguay Lab 120 Hour Post-fertilization zebrafish Assay for Otic Vesicle Malformation (AID 2283639)
Outline: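 Tropical 5D wild-type zebrafish embryos statically exposed in 0.64% DMSO at 28C until 120 hpf; 5uM trimethyltin chloride as positive control. Otic vesicle malformation scored present/absent by brightfield; dead embryos not scored; gain fitted versus DMSO.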

[14] = Tanguay_ZF_120hpf_PE_legacy: (Legacy) Oregon State University Tanguay Lab 120 Hour Post-fertilization zebrafish Assay for Pericardial Edema (AID 2283640);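 as to AC50: potency for increased incidence of pericardial edema versus DMSO baseline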
Outline: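 Tropical 5D wild-type zebrafish embryos were statically exposed until 120 hpf at 28C, with 0.64% DMSO final. Pericardial edema was scored by brightfield as present or absent; endpoints were not scored in dead embryos.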

[15] = Tanguay_ZF_120hpf_SOMI_legacy: (Legacy) Oregon State University Tanguay Lab 120 Hour Post-fertilization zebrafish Assay for Somite Malformation (AID 2283647)
Outline: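 Dechorionated Tropical 5D wild-type zebrafish embryos, one per well from 6 hpf, statically exposed at 28C to 120 hpf in 0.64% DMSO; somite malformation scored present/absent by brightfield; trimethyltin 5 uM positive control; dead embryos not scored.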

[16] = Tanguay_ZF_120hpf_PFIN_legacy: (Legacy) Oregon State University Tanguay Lab 120 Hour Post-fertilization zebrafish Assay for Pectoral Fin Malformation (AID 2283648);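 also: each larva judged yes or no for fin defect by brightfield with dead larvae skipped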
Outline: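 Dechorionated Tropical 5D wild-type zebrafish embryos, one per well, statically exposed from 6 to 120 hpf at 28C with 0.64% DMSO final. Pectoral fin malformation scored present/absent by brightfield at 120 hpf; not scored in dead embryos.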

[17] = Tanguay_ZF_120hpf_CFIN_legacy: (Legacy) Oregon State University Tanguay Lab 120 Hour Post-fertilization zebrafish Assay for Caudal Fin Malformation (AID 2283649)
Outline: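 Dechorionated Tropical 5D wild-type embryos, one per well from 6 hpf, static exposure to 120 hpf at 28C in 0.64% DMSO. Caudal fin malformation scored by brightfield as present/absent; not scored in dead embryos.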

[18] = Tanguay_ZF_120hpf_PIG_legacy: (Legacy) Oregon State University Tanguay Lab 120 Hour Post-fertilization zebrafish Assay for Pigmentation Malformation (AID 2283650)
Outline: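 Dechorionated Tropical 5D wild-type embryos, one per well from 6 hpf, statically exposed at 28C in the dark until 120 hpf, 0.64% DMSO final. Pigmentation scored present/absent by brightfield microscopy; dead embryos not scored; fitted versus DMSO.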

[19] = Tanguay_ZF_120hpf_CIRC_legacy: (Legacy) Oregon State University Tanguay Lab 120 Hour Post-fertilization zebrafish Assay for Circulatory Malformation (AID 2283651)
Outline: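 Dechorionated wild-type 5D zebrafish embryos, one per well, statically exposed from 6 to 120 hpf at 28C with 0.64% DMSO; circulatory malformation scored present/absent by brightfield microscopy at 120 hpf, dead embryos excluded.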

[20] = Tanguay_ZF_120hpf_BRAI_legacy: (Legacy) Oregon State University Tanguay Lab 120 Hour Post-fertilization zebrafish Assay for Brain Malformation (AID 2283641)
Outline: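 Tropical 5D wild-type zebrafish embryos exposed statically until 120 hpf at 28C, 0.64% DMSO final, sealed and dark. Brain malformation scored present/absent by brightfield at 120 hpf; dead embryos excluded. Trimethyltin chloride 5uM positive control.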

Measured: AC50

Chain of Cellular tumor antigen p53 (Homo sapiens) (P04637 whole entry, looked up): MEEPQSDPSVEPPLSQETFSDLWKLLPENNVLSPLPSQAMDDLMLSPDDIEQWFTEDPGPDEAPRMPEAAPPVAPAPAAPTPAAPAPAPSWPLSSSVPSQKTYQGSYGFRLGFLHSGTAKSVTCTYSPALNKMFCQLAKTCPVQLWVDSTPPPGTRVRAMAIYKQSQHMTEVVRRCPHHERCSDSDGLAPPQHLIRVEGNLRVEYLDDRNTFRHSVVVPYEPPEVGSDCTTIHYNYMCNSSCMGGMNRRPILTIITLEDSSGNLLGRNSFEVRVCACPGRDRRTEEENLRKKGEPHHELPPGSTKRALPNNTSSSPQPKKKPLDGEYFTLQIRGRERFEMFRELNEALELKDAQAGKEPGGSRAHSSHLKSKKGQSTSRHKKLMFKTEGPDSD

CN(C)C(=O)NC1(c2ccccc2)CCN(CC[C@@]2(c3ccc(F)c(F)c3)CN(C(=O)c3ccccc3)CCO2)CC1
active: [3] 65 µM
not listed: [20]
inactive: all other assays above

O=C(O)c1[nH]n(-c2ccc(S(=O)(=O)O)cc2)c(=O)c1N=Nc1ccc(S(=O)(=O)O)cc1
inactive: [1] | [2] | [3] | [4] | [5] | [7] | [8] | [10] | [11] | [12] | [13] | [14] | [20] | [15] | [16] | [17] | [18] | [19]
active: [1] 0.000189 µM | [2] 0.0528 nM | [4] 0.0652 nM | [6] 6.18e-05 µM

O=C1O[C@H]([C@H](O)CO)C(O)=C1O
not listed: [5] | [9] | [11] | [13] | [14]
inactive: all other assays above

CC1=C(C)S(=O)(=O)CCS1(=O)=O
not listed: [5] | [11] | [17]
inactive: all other assays above

COC(=O)[C@H]1[C@H]2C[C@@H]3c4[nH]c5cc(OC)ccc5c4CCN3C[C@H]2C[C@@H](OC(=O)c2cc(OC)c(OC)c(OC)c2)[C@@H]1OC
not listed: [18]
inactive: all other assays above

c1ccc2occc2c1
not listed: [8] | [11]
inactive: all other assays above

COc1ccc(C(=O)Nc2nc3ccccc3c(NCc3ccccc3)c2C#N)cc1
inactive: [2] | [3] | [7] | [8] | [11] | [12] | [20] | [18] | [19]
active: [1] 60.1 µM | [4] 63100 nM | [6] 72.8 µM

Cc1c(C)c2c(c(C)c1O)CCC(C)(COc1ccc(CC3SC(=O)NC3=O)cc1)O2 (configuration not stated)
inactive: [5] | [7] | [8] | [10] | [11] | [12] | [13] | [14] | [20] | [15] | [16] | [17] | [18] | [19]
active: [1] 15.4 µM and 28.5 µM | [2] 28.1 µM and 26 µM | [3] 66.4 µM and 34.8 µM | [4] 56.1 µM and 34.1 µM | [5] 87 µM | [6] 76 µM and 35.5 µM

S=c1[nH]c2ccccc2s1
active: [8] 11.7 µM | [10] 42.1 µM | [11] 40.7 µM | [12] 10.7 µM | [13] 11.2 µM | [14] 37.6 µM | [20] 40.7 µM | [15] 44.5 µM | [16] 10.4 µM | [17] 31.9 µM | [18] 39.6 µM
inactive: [1] | [2] | [3] | [4] | [6] | [7]

CN(C)CCCN1c2ccccc2Sc2ccc(Cl)cc21
active: [1] 6.66 µM | [3] 36.8 µM and 73.4 µM | [5] 77.8 µM | [6] 20.6 µM | [7] 16.3 µM
inactive: [1] | [2] | [4] | [6] | [8] | [10] | [11] | [12] | [13] | [14] | [20] | [15] | [16] | [17] | [18] | [19]

CN(C)C(=O)NC1(c2ccccc2)CCN(CCC[C@]2(c3ccc(Cl)c(Cl)c3)CCCN(C(=O)c3ccccc3)C2)CC1
not listed: [4] | [9]
inactive: all other assays above

CCc1nc(N)nc(N)c1-c1ccc(Cl)cc1
inactive: [1] | [2] | [4] | [5] | [6] | [7] | [8] | [12] | [13] | [14] | [20] | [15] | [16] | [17] | [18] | [19]
active: [1] 58.9 µM and 27 µM | [3] 18.3 µM and 15.9 µM and 10.4 µM | [5] 15.3 µM | [6] 47.9 µM

CCC(C)N(C)C(=O)c1cc2ccccc2c(-c2ccccc2Cl)n1 (configuration not stated)
active: [8] 20.4 µM | [14] 6.53 µM
not listed: [9]
inactive: all other assays above
